Screen size: about 360,000 compounds; about 16,000 (4.4%) were called active. Another 9% or so got no clear call; they are omitted. The sample as a whole holds a higher share of actives than the screen did. Unmarked numbers belong to inactive results. Calls follow the shape of the dose curve; as a rule, active = well fitted inhibition curve with a large enough effect; inconclusive = small, poorly fitted or top-dose-only effect; inactive = no such curve, though single readings can be large or run the other way.
target: Bromodomain adjacent to zinc finger domain protein 2B (Homo sapiens) (UniProt Q9UIF8); experiment: qHTS Assay for Inhibitors of BAZ2B; conditions: AlphaScreen BAZ2B-H3K14Ac peptide displacement; series mostly up to 114 µM; activity change, negative = inhibition: at the top concentration; also: nearly all actives have a fitted effect of over 60% in size
Outline: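 AlphaScreen luminescence quantifies BAZ2B engagement of H3K14Ac peptide; the protein and biotinylated peptide are both at 50 nM final, buffer PBS pH 7.4 with 0.01% Tween-20, all steps at room temperature.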
% is scaled to controls: 0 for no effect and ±100 for the full control effect; potency is read from the fitted curve at half-maximal effect.

Bromodomain adjacent to zinc finger domain protein 2B (Homo sapiens), sequence (Q9UIF8 whole entry, looked up, the tested form may be a part): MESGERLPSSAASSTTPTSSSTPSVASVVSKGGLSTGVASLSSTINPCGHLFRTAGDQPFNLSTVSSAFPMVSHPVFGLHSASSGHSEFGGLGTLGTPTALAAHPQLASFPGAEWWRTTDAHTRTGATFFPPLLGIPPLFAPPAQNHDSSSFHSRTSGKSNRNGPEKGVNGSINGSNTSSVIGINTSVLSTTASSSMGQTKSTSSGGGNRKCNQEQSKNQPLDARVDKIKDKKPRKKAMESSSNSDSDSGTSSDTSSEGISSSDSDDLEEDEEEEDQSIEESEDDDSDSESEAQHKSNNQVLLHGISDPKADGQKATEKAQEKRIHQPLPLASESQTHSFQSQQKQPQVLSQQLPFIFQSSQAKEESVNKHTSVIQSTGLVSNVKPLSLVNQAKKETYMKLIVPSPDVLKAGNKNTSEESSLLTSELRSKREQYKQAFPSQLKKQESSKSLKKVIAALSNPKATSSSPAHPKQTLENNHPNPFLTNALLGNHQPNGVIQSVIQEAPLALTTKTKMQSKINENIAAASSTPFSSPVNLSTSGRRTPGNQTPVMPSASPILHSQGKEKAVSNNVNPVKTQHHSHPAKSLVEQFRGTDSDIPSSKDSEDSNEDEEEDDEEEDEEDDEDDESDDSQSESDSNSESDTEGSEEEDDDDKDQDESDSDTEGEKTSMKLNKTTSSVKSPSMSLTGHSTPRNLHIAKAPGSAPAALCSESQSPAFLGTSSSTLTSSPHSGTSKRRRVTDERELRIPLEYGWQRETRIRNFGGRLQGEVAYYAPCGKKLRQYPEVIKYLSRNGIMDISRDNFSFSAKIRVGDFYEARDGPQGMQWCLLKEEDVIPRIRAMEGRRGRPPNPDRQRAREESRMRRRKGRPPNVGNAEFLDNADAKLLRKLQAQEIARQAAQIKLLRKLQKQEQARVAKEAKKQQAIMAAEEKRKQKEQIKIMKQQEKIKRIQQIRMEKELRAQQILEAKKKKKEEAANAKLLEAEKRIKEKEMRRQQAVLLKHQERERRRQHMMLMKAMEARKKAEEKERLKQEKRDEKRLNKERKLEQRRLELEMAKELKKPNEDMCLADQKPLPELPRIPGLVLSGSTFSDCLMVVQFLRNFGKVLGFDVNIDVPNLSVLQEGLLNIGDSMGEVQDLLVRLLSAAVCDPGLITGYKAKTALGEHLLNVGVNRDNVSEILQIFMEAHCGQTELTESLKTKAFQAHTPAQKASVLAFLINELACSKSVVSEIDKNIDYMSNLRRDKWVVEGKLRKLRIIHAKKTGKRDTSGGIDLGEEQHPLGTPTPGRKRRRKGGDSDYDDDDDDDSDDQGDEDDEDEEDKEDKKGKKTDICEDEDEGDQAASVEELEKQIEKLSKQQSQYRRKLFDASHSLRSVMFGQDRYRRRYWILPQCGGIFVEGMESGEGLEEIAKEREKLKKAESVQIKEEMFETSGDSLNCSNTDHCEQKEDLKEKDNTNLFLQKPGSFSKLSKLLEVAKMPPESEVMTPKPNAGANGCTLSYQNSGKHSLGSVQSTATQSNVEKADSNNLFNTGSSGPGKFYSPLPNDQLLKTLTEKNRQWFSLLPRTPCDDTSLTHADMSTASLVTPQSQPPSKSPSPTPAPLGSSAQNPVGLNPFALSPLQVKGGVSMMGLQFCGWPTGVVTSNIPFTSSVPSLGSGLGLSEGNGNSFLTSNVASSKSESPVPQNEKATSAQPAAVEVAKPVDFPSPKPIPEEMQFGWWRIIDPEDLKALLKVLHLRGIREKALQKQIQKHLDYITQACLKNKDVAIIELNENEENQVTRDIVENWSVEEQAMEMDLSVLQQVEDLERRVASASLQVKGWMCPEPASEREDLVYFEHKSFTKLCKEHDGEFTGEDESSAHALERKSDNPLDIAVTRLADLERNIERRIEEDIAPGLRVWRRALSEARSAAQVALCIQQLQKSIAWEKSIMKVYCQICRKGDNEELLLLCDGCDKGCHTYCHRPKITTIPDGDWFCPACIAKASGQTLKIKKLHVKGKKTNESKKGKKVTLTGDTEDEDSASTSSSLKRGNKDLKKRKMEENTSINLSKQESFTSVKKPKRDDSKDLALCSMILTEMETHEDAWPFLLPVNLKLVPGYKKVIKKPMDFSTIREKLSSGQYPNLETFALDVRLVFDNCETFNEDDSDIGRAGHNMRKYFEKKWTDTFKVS

Row | Compound | activity change, negative = inhibition | Potency
1 | CC1CCN(S(=O)(=O)c2ccc3c(c2)N(CC(=O)NCc2ccccc2Cl)C(=O)CO3)CC1 | -6.03% | –
2 | CCN(CC)c1ccc(NC(=O)CN2CCN(CC(=O)Nc3ccc(Cl)cc3)CC2)cc1 | – | 20 µM (active)
3 | CC(C)CC(=O)N1CCN(Cc2ccccc2Br)CC1 | – | 50.1 µM (active)
4 | COc1ccc(CCNC(=O)c2ccc3c(c2)nc(C)n3-c2ccc(Br)cc2)cc1OC | -23.5% | –
5 | O=C(O)c1ccc(Cn2c(SCc3ccc(F)cc3)nc3ccncc32)cc1 | -1.05% | –
6 | COCCNCCOCCOc1cccc(OC)c1 | -19% | –
7 | COc1ccc2c(c1)C(C)=CC(C)(C)N2C(=O)Nc1ccccc1 | – | 50.1 µM (active)
8 | CC(=O)N1CCN(CC(=O)Nc2ccc(SC(F)F)cc2)CC1 | -37.9% | –
9 | O=C(Nc1ccc(Br)cc1)c1ccc(Br)c(S(=O)(=O)NCc2ccccc2)c1 | -1.45% | –
10 | COc1ccc(-c2nnc(SCC(=O)c3ccco3)n2-c2ccccc2)cc1 | 8.78% | –
11 | C#CCOCCOCCOCCNc1nc(N2CCN(C(=O)C(Cc3ccc(O)cc3)n3cc(C(N)CC(C)C)nn3)CC2)nc(N2CCN(C(=O)C(Cc3ccc(O)cc3)n3cc(C(N)C(C)CC)nn3)CC2)n1 (stereo unspecified) | – | 56.2 µM (active)
12 | Cc1ccc(CNC(=O)CCc2c(C)nc3nc(CNC(=O)OC(C)(C)C)nn3c2C)cc1 | 2.01% | –
13 | Cc1ccc(F)cc1NC(=O)CCSc1nc(-c2ccco2)cc(C(F)(F)F)n1 | -4.98% | –
14 | CCCN(CCC)C(=O)Cn1c(=O)n(-c2ccc(Cl)cc2)c(=O)c2c3c(sc21)CCCCC3 | 2.25% | –
15 | Cn1nnc2c(N3CCN(c4ccccc4)CC3)ncnc21 | -20.7% | –
16 | Cc1ccc(C)c(Cn2c(=O)n(CCC(=O)NCc3ccc4c(c3)OCO4)c(=O)c3sccc32)c1 | 1.86% | –
17 | COc1ccccc1CNC(=O)c1ccc(-n2c(C)cc3c2CCCC3)cc1 | -9.34% | –
18 | CN(c1ccccc1)c1ccc(/C=c2\s/c(=C(/C#N)C(=O)C(C)(C)C)n(Cc3ccco3)c2=O)cc1 | -37.8% | –
19 | Cc1ccc(S(=O)(=O)N2[C@@H](c3ccccc3F)C(C(=O)O)=CC[C@H]2c2ccc(Cl)cc2)cc1 | -5.93% | –
20 | COc1ccc(Cn2ccnc2SCC(=O)NCc2ccco2)cc1 | -14.3% | –
21 | Cc1ccc(CN(C(=O)COc2ccc(Cl)cc2C)C2CCS(=O)(=O)C2)o1 (stereo unspecified) | -27.3% | –
22 | COc1ccc(-n2c(SCC(N)=O)nc3c(oc4ccccc43)c2=O)cc1 | 3.46% | –
23 | COc1ccc(CCNC(=O)c2c3c(nc4ccccc24)C(=O)N(C2CCCCC2)C3)cc1OC | -11.2% | –

Row | Compound | activity change, negative = inhibition | Potency
24 | CCc1ccc(C2C(C(=O)Nc3ccccc3)=C(C)Nc3c(C(=O)Nc4ccc(C)cc4)cnn32)cc1 (stereo unspecified) | 8.98% [at 57.1 µM] | –
25 | O=C(Nc1ccc2nc(SCCOc3ccccc3)sc2c1)c1ccco1 | -14.9% | –
26 | Cn1nnnc1SCCCNCc1ccc(Cl)cc1 | 0.215% | –
27 | C#CCOCCOCCOCCNc1nc(N2CCN(C(=O)[C@H](CCC(=O)O)n3cc(C(N)CO)nn3)CC2)nc(N2CCN(C(=O)[C@H](Cc3ccc(O)cc3)n3cc(C(N)[C@H](C)CC)nn3)CC2)n1 (stereo partly specified) | – | 39.8 µM (active)
28 | COc1ccc(-c2nc3n(c2Br)CCC3)cc1 | – | 50.1 µM (active)
29 | COc1ccc(Cn2c(C(=O)O)c(CNCc3cccc(OC)c3)c3ccc(C)cc32)cc1 | -35.5% | –
30 | COCCNC(=O)CSc1c(C)cnc2c1c(=O)n(C)c(=O)n2C | 4.31% | –
31 | CCOC(=O)c1c(NC(=O)/C(C#N)=C/c2ccccc2)sc2c1CCC2 | -2.86% | –
32 | Cc1cccc(C(=O)Nc2ccc(S(=O)(=O)N3CCCCC3c3cccnc3)cc2)c1 (stereo unspecified) | -12.5% | –
33 | O=C(NCc1cccnc1)C(=O)Nc1nc(-c2ccccc2)cs1 | -7.21% | –
34 | Cc1nn2c(=O)cc(COC(=O)c3cccc(NC(=O)COc4ccccc4Cl)c3)nc2s1 | -6.08% | –
35 | COC(=O)c1cn(C(=O)c2ccc(Cl)cc2)c2ccccc12 | 44.8% | –
36 | Cc1cccc(C)c1NC(=O)CNC(=O)c1ccc2c(c1)OCCO2 | 7.19% | –
37 | OCCn1c(-c2ccccc2)csc1=Nc1ccccc1 | – | 11.2 µM (active)
38 | COc1ccc(NC(=O)Cn2c(=O)n(CCC(C)C)c(=O)c3cccnc32)cc1Cl | -0.608% | –
39 | Cc1cc(C)c(OCC(=O)N/N=C/c2ccco2)c(C)c1 | 3.11% | –
40 | CCN(CCCNC(=O)Cn1ncc2c3ccccc3n(C)c2c1=O)Cc1ccccc1 | -2.02% | –
41 | O=C(CN1C(=O)C2C3C=CC(C3)C2C1=O)Nc1nc(-c2ccccn2)cs1 (stereo unspecified) | – | 50.1 µM (active)
42 | CC(=O)c1c(C)[nH]c(=S)c(C#N)c1-c1ccc(F)cc1 | – | 79.4 µM (active)
43 | CCOc1ccc2nc(N3CCCC(C(=O)Nc4cc(C)ccc4C)C3)sc2c1 (stereo unspecified) | -6.74% | –
44 | CCOc1ccccc1NC(=O)CSc1ncc(S(=O)(=O)c2ccc(C(C)(C)C)cc2)c(=O)[nH]1 | -14.3% | –
45 | CCCCCCC(=O)Nc1nc(C)c(-c2csc(Nc3cccc(OC)c3)n2)s1 | – | 50.1 µM (active)
46 | Cc1cccc(C2C3=C(CCCC3=O)N=C3c4ccccc4C(=O)C32)c1 (stereo unspecified) | -38.9% | –
